{"source": "PubChem BioAssay AID1159580", "about": "(chemical genetic matrix, 2015)", "test": "chemical genetic growth profiling, strain panel (AID 1159580);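 note: tested at 20 µM; growth read once vehicle control cultures reached saturation at 30 °C; 1 = growth at the plate median or of vehicle wells; lower values mean less growth of the strain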", "settings": "S. cerevisiae deletion strains, growth OD", "key": {"[1]": {"settings": "locus YAL013W, strain DEP1, stronger effect = lower value"}, "[2]": {"settings": "locus YGR078C, strain PAC10, stronger effect = lower value"}, "[3]": {"settings": "locus YJR075W, strain HOC1, stronger effect = lower value"}, "[4]": {"settings": "locus YMR263W, strain SAP30, stronger effect = lower value"}, "[5]": {"settings": "locus YMR307W, strain GAS1, stronger effect = lower value"}, "[6]": {"settings": "locus YNL153C, strain GIM3, stronger effect = lower value"}, "[7]": {"settings": "locus YNL322C, strain KRE1, stronger effect = lower value"}, "[8]": {"settings": "locus YPL055C, strain LGE1, stronger effect = lower value"}, "[9]": {"settings": "locus YPL241C, strain CIN2, stronger effect = lower value"}, "[10]": {"settings": "locus YAL040C, strain CLN3, stronger effect = lower value"}, "[11]": {"settings": "locus YCL061C, strain MRC1 (second series), stronger effect = lower value"}, "[12]": {"settings": "locus YDR363W, strain ESC2, stronger effect = lower value"}, "[13]": {"settings": "locus YER002W, strain NOP16, stronger effect = lower value"}, "[14]": {"settings": "locus YNL175C, strain NOP13, stronger effect = lower value"}, "[15]": {"settings": "locus YNL197C, strain WHI3, stronger effect = lower value"}, "[16]": {"settings": "locus YNL224C, strain SQS1, stronger effect = lower value"}, "[17]": {"settings": "locus YOR083W, strain WHI5 (second series), stronger effect = lower value"}}, "note": "In all, about 5,500 compounds went through this assay and about 2,000 (36%) were called active. Not shown: some 18% with an inconclusive outcome. The list shows a part of the results. Unmarked numbers belong to inactive results. Cut-off read from the data, not from the text of the source: active = normalized growth mostly below about 0.91 (no sharp cut-off); inconclusive = no clear call, values can overlap the other calls; inactive = mostly above about 0.92.", "data": [{"smiles": "CCOC(=O)CC1=Nn2c(nnc2-c2cc(Cl)cc(Cl)c2)SC1", "values": [{"measurement": "normalized growth", "setting": "[1]", "result": 0.97}, {"measurement": "normalized growth", "setting": "locus YBR229C, strain ROT2, stronger effect = lower value", "result": "0.905 (active)"}, {"measurement": "normalized growth", "setting": "locus YDL101C, strain DUN1, stronger effect = lower value", "result": 0.914}, {"measurement": "normalized growth", "setting": "locus YDL134C, strain PPH21, stronger effect = lower value", "result": 0.996}, {"measurement": "normalized growth", "setting": "locus YDR150W, strain NUM1, stronger effect = lower value", "result": 0.857}, {"measurement": "normalized growth", "setting": "locus YEL061C, strain CIN8, stronger effect = lower value", "result": 0.934}, {"measurement": "normalized growth", "setting": "[2]", "result": 0.97}, {"measurement": "normalized growth", "setting": "locus YGR229C, strain SMI1, stronger effect = lower value", "result": 0.979}, {"measurement": "normalized growth", "setting": "locus YHR030C, strain SLT2, stronger effect = lower value", "result": "0.538 (active)"}, {"measurement": "normalized growth", "setting": "locus YHR087W, strain rtc3, stronger effect = lower value", "result": 0.927}, {"measurement": "normalized growth", "setting": "locus YJL187C, strain SWE1, stronger effect = lower value", "result": "0.913 (active)"}, {"measurement": "normalized growth", "setting": "locus YJR043C, strain POL32, stronger effect = lower value", "result": 0.989}, {"measurement": "normalized growth", "setting": "[3]", "result": "0.811 (active)"}, {"measurement": "normalized growth", "setting": "locus YLR039C, strain RIC1, stronger effect = lower value", "result": 0.91}, {"measurement": "normalized growth", "setting": "locus YLR058C, strain SHM2 (second series), stronger effect = lower value", "result": 0.971}, {"measurement": "normalized growth", "setting": "locus YLR085C, strain ARP6, stronger effect = lower value", "result": 0.808}, {"measurement": "normalized growth", "setting": "locus YLR262C, strain YPT6, stronger effect = lower value", "result": 0.982}, {"measurement": "normalized growth", "setting": "locus YML094W, strain GIM5, stronger effect = lower value", "result": "0.823 (active)"}, {"measurement": "normalized growth", "setting": "locus YMR219W, strain ESC1, stronger effect = lower value", "result": 0.955}, {"measurement": "normalized growth", "setting": "[4]", "result": 0.965}, {"measurement": "normalized growth", "setting": "[5]", "result": 0.806}, {"measurement": "normalized growth", "setting": "[6]", "result": 0.95}, {"measurement": "normalized growth", "setting": "locus YNL298W, strain CLA4 (second series), stronger effect = lower value", "result": "0.823 (active)"}, {"measurement": "normalized growth", "setting": "[7]", "result": 0.977}, {"measurement": "normalized growth", "setting": "locus YNR030W, strain Alg12, stronger effect = lower value", "result": 0.914}, {"measurement": "normalized growth", "setting": "[8]", "result": 0.864}, {"measurement": "normalized growth", "setting": "[9]", "result": 1.01}, {"measurement": "normalized growth", "setting": "locus YPR135W, strain CTF4, stronger effect = lower value", "result": 0.714}]}, {"smiles": "C=CCN1CC[C@]23CCCCC2[C@H]1Cc1ccc(O)cc13", "note": "(stereo not given in full)", "values": [{"measurement": "normalized growth", "setting": "[1]", "result": 1.02}, {"measurement": "normalized growth", "setting": "[10]", "result": 1.01}, {"measurement": "normalized growth", "setting": "[11]", "result": 1.01}, {"measurement": "normalized growth", "setting": "[12]", "result": 1.02}, {"measurement": "normalized growth", "setting": "[13]", "result": 1}, {"measurement": "normalized growth", "setting": "[2]", "result": 0.995}, {"measurement": "normalized growth", "setting": "[3]", "result": 0.999}, {"measurement": "normalized growth", "setting": "[5]", "result": 1.01}, {"measurement": "normalized growth", "setting": "[6]", "result": 1.02}, {"measurement": "normalized growth", "setting": "[14]", "result": 1.01}, {"measurement": "normalized growth", "setting": "[15]", "result": 0.997}, {"measurement": "normalized growth", "setting": "[16]", "result": 0.988}, {"measurement": "normalized growth", "setting": "[17]", "result": 1.01}]}, {"smiles": "C=CCN1CCC23c4c5ccc(O)c4O[C@H]2C(=O)CC[C@@]3(O)C1C5", "note": "(stereo not given in full)", "values": [{"measurement": "normalized growth", "setting": "[1]", "result": 1.01}, {"measurement": "normalized growth", "setting": "[10]", "result": 1}, {"measurement": "normalized growth", "setting": "[11]", "result": 1}, {"measurement": "normalized growth", "setting": "[12]", "result": 1.01}, {"measurement": "normalized growth", "setting": "[13]", "result": 0.994}, {"measurement": "normalized growth", "setting": "[4]", "result": 0.998}, {"measurement": "normalized growth", "setting": "[5]", "result": 0.998}, {"measurement": "normalized growth", "setting": "[14]", "result": 0.997}, {"measurement": "normalized growth", "setting": "[15]", "result": 1.01}, {"measurement": "normalized growth", "setting": "[16]", "result": 1.01}, {"measurement": "normalized growth", "setting": "[7]", "result": 1.01}, {"measurement": "normalized growth", "setting": "[17]", "result": 1}, {"measurement": "normalized growth", "setting": "[8]", "result": 1.02}, {"measurement": "normalized growth", "setting": "[9]", "result": 1}]}]}
